Assay [1] can be described thus: A CellTox Green Cytotoxicity Assay to monitor cytotoxicity in HEK293 cells - 32 hour (AID 1224881). Also: nearly all actives have a fitted effect of over 40% in size. Also: potency is read from the fitted curve at half-maximal effect. A digest of the protocol:
(§1)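 Each value comes from one timepoint of a single continuous run in which HEK293 cells with CellTox Green were exposed to compound for up to 40 h at 37 C, dye fluorescence rising with cell death.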

Assay [2] can be described thus: A CellTox Green Cytotoxicity Assay to monitor cytotoxicity in HepG2 cells - 0 hour (AID 1224882). Also: nearly all actives have a fitted effect of over 35% in size. Also: potency is read from the fitted curve at half-maximal effect. A digest of the protocol: (§2)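 Continuous culture of HepG2 cells with a membrane-impermeant DNA dye; rising fluorescence marks dead cells. Compound exposure lasted up to 40 h at 37 C, with reads every 8 h from 0 h.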
Assay [3] is described as follows: A CellTox Green Cytotoxicity Assay to monitor cytotoxicity in HepG2 cells - 32 hour (AID 1224883). Also: nearly all actives have a fitted effect of over 50% in size. Also: potency is read from the fitted curve at half-maximal effect. In a few lines:
as §2

Assay [4] can be described thus: A CellTox Green Cytotoxicity Assay to monitor cytotoxicity in HEK293 cells - 8 hour (AID 1224884). Also: nearly all actives have a fitted effect of over 35% in size. Also: potency is read from the fitted curve at half-maximal effect. In a few lines: as §1
A short description of assay [5]: qHTS RealTime-Glo MT Cell Viability Assay in HepG2 cells - 16 hour (AID 1224885). Also: nearly all actives have a fitted effect of over 50% in size. Also: potency is read from the fitted curve at half-maximal effect. A digest of the protocol: (§3)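 Cells + NanoLuc/prosubstrate dispensed (600 cells/well) → 5 h at 37 C/5% CO2 → compounds in DMSO transferred → 40 h incubation at 37 C, luminescence read at 0, 8, 16, 24, 32, 40 h.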
Assay [6] is described as follows: qHTS RealTime-Glo MT Cell Viability Assay in HEK293 cells - 24 hour (AID 1224886). Also: nearly all actives have a fitted effect of over 50% in size. Also: potency is read from the fitted curve at half-maximal effect. In a few lines:
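Tox21 10K qHTS, HEK293, 600 cells/well, RealTime-Glo reagent co-dispensed with cells; 5 h preincubation, compound by pintool, 37 C, luminescence at 0–40 h.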
In general terms: In qHTS, concentration-response curves come from the screen itself.

A short description of assay [7]: qHTS RealTime-Glo MT Cell Viability Assay in HEK293 cells - 8 hour (AID 1224887). Also: nearly all actives have a fitted effect of over 50% in size. Also: potency is read from the fitted curve at half-maximal effect. In a few lines:
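qHTS format; HEK293 cells with NanoLuc/prosubstrate reagent, 37 C/5% CO2 for 5 h pre-dosing; compounds 23 nL in DMSO; luminescence at each time point reflects viable cells.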

The nature of assay [8]: A CellTox Green Cytotoxicity Assay to monitor cytotoxicity in HEK293 cells - 16 hour (AID 1224888). Also: nearly all actives have a fitted effect of over 35% in size. Also: potency is read from the fitted curve at half-maximal effect. A digest of the protocol: as §1
Assay [9] in a line: qHTS RealTime-Glo MT Cell Viability Assay in HepG2 cells - 0 hour (AID 1224889). Also: nearly all actives have a fitted effect of over 50% in size. A digest of the protocol: as §3
The nature of assay [10]: A CellTox Green Cytotoxicity Assay to monitor cytotoxicity in HepG2 cells - 8 hour (AID 1224890). Also: nearly all actives have a fitted effect of over 45% in size. Also: potency is read from the fitted curve at half-maximal effect. A digest of the protocol: as §2

Results filed as inconclusive are left out. Active and inactive are the calls of the source. Calls follow the shape of the dose curve; as a rule, active = well fitted curve in the direction sought with a large enough effect in the repeat runs; inconclusive = weak or mixed curves; inactive = no such curve, though single readings can be large; an effect the other way counts as inactive or inconclusive.

With `COP(=S)(OC)Oc1ccc([N+](=O)[O-])c(C)c1`, the Potency result in [1], in assay [2], in assay [3], in [4], in [5] and in assay [6] was “inactive” each time. Further, the Potency entry in [7], in assay [8], in assay [9] and in [10] was “inactive” throughout.

For the compound `S=C=Nc1ccccc1`, the Potency entry in [1], in assay [2], in assay [3], in [4], in [5] and in [6] was “inactive” each time. In addition, the Potency entry in assay [7], in assay [8], in [9] and in [10] was “inactive” throughout.

For `CC(C)NCC(O)c1ccccc1Cl` (stereo not given), the Potency result in [1], in assay [2], in [3], in [4], in [5] and in [6] was “inactive” throughout. Moreover, the Potency result in assay [7], in [8], in [9] and in assay [10] was “inactive” in each case.

As to `CCC1(CC)C(=O)N=C(O)NC1=O`, the Potency entry in [1], in [2], in [3], in assay [4], in assay [5] and in [6] was “inactive” throughout. Besides, the Potency result in [7], in [8], in assay [9] and in assay [10] was “inactive” in each case.

As to `CCCCn1cc[n+](C)c1.[Cl][Fe-]([Cl])([Cl])[Cl]`, the Potency result in assay [1], in [2], in assay [3], in [4], in assay [5] and in assay [6] was “inactive” throughout. The Potency result in assay [7], in assay [8], in assay [9] and in [10] was “inactive” each time.

As for `CN=C=O`, the Potency entry in assay [1], in [2], in assay [3], in assay [4], in assay [5] and in assay [6] was “inactive” throughout. The Potency entry in [7], in assay [8], in [9] and in [10] was “inactive” each time.

Take `O=[N+]([O-])c1ccc(CCl)cc1`: the Potency entry in [1], in [2], in assay [3], in assay [4], in assay [5] and in [6] was “inactive” in each case. For the same compound, the Potency entry in assay [7], in assay [8], in [9] and in assay [10] was “inactive” each time.

As to `O=P(Cl)(Cl)Cl`, the Potency result in assay [1], in assay [2], in assay [3], in assay [4], in assay [5] and in assay [6] was “inactive” in each case. Moreover, the Potency result in assay [7], in [8], in [9] and in [10] was “inactive” each time.

For the compound `CCNS(=O)(=O)C(F)(F)C(F)(F)C(F)(F)C(F)(F)C(F)(F)C(F)(F)C(F)(F)C(F)(F)F`, the Potency result in assay [1], in [2], in assay [3], in assay [4], in assay [5] and in assay [6] was “inactive” in each case. The Potency entry in assay [7], in assay [8], in [9] and in [10] was “inactive” throughout.

As to `CC(Cc1ccccc1)N(C)Cc1ccco1` (stereo not given), the Potency result in assay [1], in assay [2], in assay [3], in assay [4], in assay [5] and in assay [6] was “inactive” each time. In addition, the Potency entry in [7], in assay [8], in assay [9] and in assay [10] was “inactive” each time.

`O=S(=O)(NS(=O)(=O)C(F)(F)F)C(F)(F)F`: the Potency entry in assay [1], in [2], in assay [4], in assay [5], in assay [7] and in [8] was “inactive” throughout. For the same compound, the Potency entry in [9] and in assay [10] was “inactive” throughout. Moreover, the Potency in assay [3] is 48.9 µM (active); in [6], 1.23 µM (active).

As for `CCC[CH2][Sn]([CH2]CCC)([CH2]CCC)[CH2]CCC`, the Potency in assay [1] is 13.8 µM (active); in [2], 38.9 µM (active); in assay [3], 15.5 µM (active); in assay [4], 49 µM (active); in assay [5], 6.92 µM (active); in assay [6], 9.77 µM (active). Also, the values for the Potency in [7], in assay [8] and in [10] were 11 µM (active), 24.5 µM (active) and 21.9 µM (active), respectively. Also, the Potency result in assay [9] was “inactive”.

Take `O=C(CCCCl)c1ccc(F)cc1`: the Potency result in assay [1], in assay [2], in assay [3], in [4], in assay [5] and in [6] was “inactive” each time. Also, the Potency result in assay [7], in [8], in [9] and in assay [10] was “inactive” each time.

Turning to `Clc1ccc(C2(Cn3cncn3)OCCO2)c(Cl)c1`, the Potency entry in assay [1], in [2], in assay [3], in assay [4], in [5] and in assay [6] was “inactive” in each case. The Potency entry in assay [7], in assay [8], in [9] and in assay [10] was “inactive” each time.

Consider `CCOP(=O)(OCC)Oc1cc(C)nc(C(C)C)n1`, for which the Potency result in assay [1], in [2], in [3], in assay [4], in assay [5] and in [6] was “inactive” each time. In addition, the Potency entry in assay [7], in assay [8], in assay [9] and in [10] was “inactive” in each case.

`Cc1ccn2nc(S(=O)(=O)Nc3c(F)cccc3F)nc2n1`: the Potency result in assay [1], in assay [2], in assay [3], in assay [4], in assay [5] and in [6] was “inactive” in each case. Besides, the Potency entry in [7], in assay [8], in assay [9] and in assay [10] was “inactive” each time.

In the case of `Nc1nc(N)nc(Cl)n1`, the Potency entry in assay [1], in assay [2], in assay [3], in assay [4], in assay [5] and in assay [6] was “inactive” in each case. Moreover, the Potency entry in [7], in [8], in [9] and in assay [10] was “inactive” throughout.

On to `c1cc[n+]2c(c1)-c1cccc[n+]1CC2`, for which the Potency result in assay [1], in [2], in assay [3], in [4], in [5] and in assay [6] was “inactive” in each case. The Potency entry in assay [7], in assay [8], in assay [9] and in assay [10] was “inactive” throughout.

Regarding `CCCCCCC[CH2][Sn]([Cl])([Cl])[CH2]CCCCCCC`, the Potency entry in [1], in [2], in [3], in [4], in [5] and in assay [6] was “inactive” throughout. The Potency entry in assay [7], in assay [8], in assay [9] and in [10] was “inactive” each time.

Take `CC(C)C(Br)C(=O)NC(N)=O` (stereo not given): the Potency result in assay [1], in assay [2], in assay [3], in assay [4], in assay [5] and in assay [6] was “inactive” throughout. Further, the Potency result in [7], in assay [8], in assay [9] and in assay [10] was “inactive” in each case.

Consider `CNC(=O)/C=C(\C)OP(=O)(OC)OC`, for which the Potency result in assay [1], in assay [2], in assay [3], in [4], in assay [5] and in assay [6] was “inactive” each time. Moreover, the Potency result in assay [7], in [8], in assay [9] and in assay [10] was “inactive” in each case.

For `CNN`, the Potency result in assay [1], in assay [2], in assay [3], in [4], in assay [5] and in assay [6] was “inactive” in each case. Besides, the Potency entry in assay [7], in assay [8], in assay [9] and in assay [10] was “inactive” in each case.
